According to PubChem BioAssay AID1851 (National Center for Advancing Translational Sciences (NCATS), 2009):
Out of some 16,000 compounds screened, about 4,000 (25%) were called active. Roughly 26% stayed inconclusive and do not appear here. These entries were drawn from the full list. Unmarked numbers belong to inactive results. Calls follow the shape of the dose curve; as a rule, active = well fitted curve in the direction sought with a large enough effect; inconclusive = small, poorly fitted or top-dose-only effect, or effect the other way; inactive = no such curve, though single readings can be large or run the other way.

biological target: Cytochrome P450 2C9 (Homo sapiens) (UniProt P11712); assay: Cytochrome panel assay with activity outcomes; details: recombinant CYP, pro-luciferin dealkylation, luminescence, p450-cyp2c9; series mostly up to 57.1 µM; activity, negative = inhibition: at the top concentration
Sequence (P11712 whole entry, looked up): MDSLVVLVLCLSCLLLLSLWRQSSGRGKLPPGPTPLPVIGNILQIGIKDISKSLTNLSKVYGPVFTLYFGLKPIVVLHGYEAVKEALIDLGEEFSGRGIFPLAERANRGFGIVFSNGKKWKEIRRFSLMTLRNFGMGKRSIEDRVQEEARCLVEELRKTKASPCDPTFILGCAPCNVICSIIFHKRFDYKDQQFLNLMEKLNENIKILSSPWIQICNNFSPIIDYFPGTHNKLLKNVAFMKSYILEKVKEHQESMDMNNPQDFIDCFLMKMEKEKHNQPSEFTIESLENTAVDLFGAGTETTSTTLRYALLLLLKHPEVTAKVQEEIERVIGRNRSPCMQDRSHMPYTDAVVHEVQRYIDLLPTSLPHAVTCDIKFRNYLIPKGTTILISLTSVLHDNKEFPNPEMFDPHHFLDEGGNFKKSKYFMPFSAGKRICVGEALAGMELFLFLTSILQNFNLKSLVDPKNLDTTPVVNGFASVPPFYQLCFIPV
% is scaled to controls: 0 for no effect and ±100 for the full control effect.

Row | Compound | AC50 | activity, negative = inhibition
1 | COc1ccc(C[C@@H]2c3cc(OC)c(OC)cc3CC[N@+]2(C)CCC(=O)OCCCCCOC(=O)CC[N@@+]2(C)CCc3cc(OC)c(OC)cc3[C@H]2Cc2ccc(OC)c(OC)c2)cc1OC | – | -14.1% [at 25.6 µM]
2 | c1ccc2c(N3CCNCC3)nc(-c3ccc4c(c3)OCO4)nc2c1 | – | 12.6% [at 2.29 µM]
3 | O=C(Nc1ccccc1C(=O)O)c1ccc2ccccc2n1 | 8.91 µM (active) | –
4 | COc1ccccc1CN1CC2(CCN(S(C)(=O)=O)CC2)C1 | – | 17.2%
5 | CC(=O)N(CC(=O)O)c1ccccc1C(=O)O | – | -20.7%
6 | Cc1cnc(CNc2ncncc2-c2ccccc2C(F)(F)F)cn1 | – | 1.53% [at 2.29 µM]
7 | CCN1CCc2c(sc(NC(=S)NC(=O)c3ccccc3)c2C#N)C1 | – | -29.2%
8 | CCc1c2c(nc3ccc(OC)cc13)COC2 | – | -18.7%
9 | CN1CCN(c2ccncc2S(=O)(=O)N2CCN(C)CC2)CC1 | – | 14.6% [at 11.4 µM]
10 | O=C1/C(=N\O)Cc2ccccc21 | – | -18.6%
11 | O=C(O)c1nnsc1COCc1ccccc1 | – | -2.96% [at 11.4 µM]
12 | COC(=O)C/C=C\[C@@H](C)[C@@H](/C=N\OC[C@@H](O)COCc1ccco1)NS(=O)(=O)c1ccc(C)cc1 | – | -14.9% [at 11.4 µM]
13 | Cc1noc(NC(=O)Nc2ccccc2F)c1C#N | – | -5.47% [at 11.4 µM]
14 | COc1ccc(C(N)=O)cc1NC(=O)c1cccc(F)c1 | – | -18.9%
15 | O=C(O)c1ccc(OCc2ccccc2)c(Cl)c1 | – | -17.5% [at 11.4 µM]
16 | CCCc1nnc(NC(=O)Cn2cnc3ccccc3c2=O)s1 | 17.8 µM (active) | –
17 | Cn1c(CNS(=O)(=O)c2ccc(F)cc2)n[nH]c1=S | – | -10.4%
18 | Cc1ccccc1-c1nc(N2CCN(C)CC2)c2ccccc2n1 | – | 5.44% [at 2.29 µM]
19 | O=C(CSc1nc2ccccc2s1)N1c2ccccc2Sc2ccc(C(F)(F)F)cc21 | 3.55 µM (active) | –
20 | O=C(NC1(C(F)(F)F)C(=O)Nc2c1c(=O)[nH]c(=O)n2-c1ccc(F)cc1)c1cccnc1 (centres undefined) | – | -9.59%
21 | C#CCOC(=O)Nc1ccc(=O)n(Cc2c(Cl)cccc2Cl)c1 | 1.58 µM (active) | –
22 | Cc1cc(C=O)c(C)n1-c1ccc(NC2CCCC2)c([N+](=O)[O-])c1 | – | -36.3%
23 | Cc1cc(C(=O)N[C@@H](c2ccccc2)[C@]2(C)C[C@H]2[C@@H](C)C(=O)Nc2ccc3ccccc3c2)n(C)n1 | 3.98 µM (active) | –
24 | CN1CCN(c2ncnc3ccc(-c4ccc5c(c4)OCO5)cc23)CC1 | – | 14.7% [at 2.29 µM]

Row | Compound | AC50 | activity, negative = inhibition
25 | Cc1c(NC(=O)C(Sc2ccccc2)c2ccccc2)cccc1[N+](=O)[O-] (centres undefined) | 0.251 µM (active) | –
26 | O=C(Cc1csc(Nc2nc(=S)[nH]c3ccccc23)n1)NCc1cccc(Cl)c1 | 0.0631 µM (active) | –
27 | CC(C)C(NC(=O)C1CCCCC1)C(=O)NC1CCN(Cc2ccccc2)CC1 (centres undefined) | – | 7.86%
28 | Cc1cc(=O)oc2cc(O)c(CN(C)CC(=O)O)cc12 | – | -0.896% [at 11.4 µM]
29 | CC(=O)C1=C(NC(=O)c2ccc(F)cc2)CC2C1C2(C)C (centres undefined) | 3.55 µM (active) | –
30 | CN(C)c1ccnc(-c2ccccc2C(F)(F)F)n1 | – | 10.1% [at 2.29 µM]
31 | C[C@@H](N1CCOCC1)[C@@](O)(c1ccccc1)c1ccccn1 | – | 16.5% [at 11.4 µM]
32 | CCS(=O)(=O)N1CCC(C(=O)NCCN2CCN(Cc3ccccc3)CC2)CC1 | – | 11.7%
33 | Cc1ccc(Nc2nc(-c3sc(NC(=O)c4ccc([N+](=O)[O-])cc4)nc3C)cs2)cc1 | – | -23.8%
34 | COc1ccccc1-c1nc(NCc2ccccc2)c2ccccc2n1 | – | 16.9% [at 2.29 µM]
35 | COCC(=O)N1CCC2(CCCN(C(=O)Nc3ccccc3)C2)CC1 | – | 0.7%
36 | OC[C@H](S)CS | – | -14.4% [at 11.4 µM]
37 | CNc1csc(C)c(C)c1=O | – | 6.4%
38 | C[C@H](O)C(=O)C1=Nc2c(nc(N)[nH]c2=O)NC1 | – | 15.9%
39 | COc1c(/C=N/Nc2ccc([N+](=O)[O-])cc2[N+](=O)[O-])c(C)nn1-c1ccccc1 | 20 µM (active) | –
40 | COC(=O)Cn1c(=N)n(CCN2CCCCC2)c2ccccc21 | – | -24.1%
41 | CCOC(=O)N1CCC(NC(=O)c2cc(S(=O)(=O)N3CCCC3)cn2C)CC1 | 7.08 µM (active) | –
42 | CN(C)CC(O)COc1ccc(C(C)(C)c2ccc(OCC(O)CN(C)C)cc2)cc1 (centres undefined) | inactive | –
43 | C[N+]1(CCC(=O)c2ccco2)CC2CCC(CC2)C1 (centres undefined) | – | 6.14% [at 11.4 µM]
44 | CCC/C=C(\CCC)C(NS(=O)(=O)CC12CCC(CC1=O)C2(C)C)c1ccc(C(=O)OC)cc1 (centres undefined) | 15.8 µM (active) | –
45 | Cc1ccccc1CSc1nnc(-c2cccs2)n1Cc1ccco1 | 11.2 µM (active) | –
46 | c1ccc(NN(Cc2cnccn2)c2ccccc2)cc1 | 3.16 µM (active) | –
47 | N#Cc1cccc(-c2cc(NCc3cccnc3)ncn2)c1 | – | -26.2% [at 2.29 µM]
48 | CCOC(=O)C[n+]1c(C)sc2ccc(OC)cc21 | 14.1 µM (active) | –

Row | Compound | AC50 | activity, negative = inhibition
49 | COc1ccccc1N1CCN(CCN(C(=O)C2CCCCC2)c2ccccn2)CC1 | – | -3.2%
50 | CCN1C(=O)[C@H]2[C@H]3[C@H](O)[C@H](O)C/C(=N/OCC[C@H]4C=C[C@H](OC(C)=O)[C@@H](COC(C)=O)O4)[C@@H]3CC[C@@H]2C1=O | – | -15% [at 11.4 µM]
51 | CN(C)Cc1ccccc1-c1nc(NCc2cccs2)c2ccccc2n1 | – | 5.46% [at 2.29 µM]
52 | CCCN1C(=O)C2(/C(=C(\O)c3ccc4c(c3)OCCO4)C(=O)C(=O)N2CCCOC)c2ccccc21 (centres undefined) | – | -25%
53 | O=c1c(-c2cccs2)nc2cnc(Nc3ccccc3)nc2n1C[C@H]1CCCO1 | inactive | –
54 | CCC(=O)Nc1ccccc1C(=O)OCC(=O)c1ccccc1 | 0.631 µM (active) | –
55 | Cc1cc(-c2cc(-c3ccc(Cl)cc3)nc(N)c2C#N)co1 | 11.2 µM (active) | –
56 | Cn1cc(C(=O)OCC2CCN(CCNS(C)(=O)=O)CC2)c2ccccc21 | – | 3.8%
57 | CCOC(=O)C1CCCN(S(=O)(=O)c2ccccc2)C1 (centres undefined) | – | 29.1%
58 | Cc1cc(Cc2cc(C)cc(C(C)(C)C)c2O)c(O)c(Cc2cc(C)cc(C(C)(C)C)c2O)c1 | 3.16 µM (active) | –
59 | COC(=O)C1=C(C)C(c2ccc(OC)cc2)NC(=S)N1 (centres undefined) | 15.8 µM (active) | –
60 | Cc1sc2ncn(CC(=O)NCCCC(=O)N3CCN(c4ncccn4)CC3)c(=O)c2c1C | 11.2 µM (active) | –
61 | CN(C)C(=O)c1ccc(-c2cncnc2NCc2cccs2)cc1 | – | -0.243% [at 2.29 µM]
62 | CS(=O)(=O)N1CCC2(CCN(C(=O)Nc3cccc(C#N)c3)CC2)CC1 | – | -1.38%
63 | C=CCOC(=O)C1=C(C)NC(SCC(=O)OCC)=C(C#N)C1c1ccc(C)cc1 (centres undefined) | 7.94 µM (active) | –
64 | CCOC(=O)N/N=C1/C[C@@H](O)[C@@H](O)[C@@H]2[C@@H]3C(=O)N(C4CCCCC4)C(=O)[C@H]3CC[C@H]12 | – | -8.52% [at 11.4 µM]
65 | O=c1cc(N2CCCCC2)c(-c2ccccc2)nn1Cc1ccccc1Cl | 20 µM (active) | –
66 | CCN(CC)CCOC(=O)c1c(C)n(C)c2ccc(OC)cc12 | inactive | –
67 | CN(C)C(=O)c1ccc(-c2ccc3ncnc(N4CCNCC4)c3c2)cc1 | – | 6.81% [at 2.29 µM]
68 | CN1CCCC2(CCN(C(=O)c3cc(C(F)(F)F)cc(C(F)(F)F)c3)CC2)C1 | – | 6.14%
69 | COc1ccccc1CN1CCCC2(CCN(C(=O)c3cnccn3)CC2)C1 | – | 13.5%
70 | CCCN1CCN(CCCNC(=O)Cn2nc(-c3ccc(C)cc3)ccc2=O)CC1 | – | -9.34%
71 | O=[N+]([O-])c1ccc(N2CCCC2)cc1NCc1ccccc1 | 1.58 µM (active) | –
72 | O=c1c2ccccc2nc2n1CCC2 | – | -23%

Row | Compound | AC50 | activity, negative = inhibition
73 | COc1cc2nc(SCc3ccc(Cl)cc3Cl)n(Cc3cccs3)c(=N)c2cc1OC | 2.51 µM (active) | –
74 | CCOC(=O)N/N=C1/C[C@@H](O)[C@@H](O)[C@@H]2[C@@H]3C(=O)N(Cc4ccc5c(c4)OCO5)C(=O)[C@H]3CC[C@@H]12 | – | 1.72% [at 11.4 µM]
75 | COc1ccc(CCNC(=O)CC(NS(=O)(=O)c2ccc(NC(C)=O)cc2)C(C)C)cc1OC (centres undefined) | 2.51 µM (active) | –
76 | Cc1cnc(CNc2ccnc(-c3cccc(NS(C)(=O)=O)c3)n2)cn1 | – | 16.8% [at 2.29 µM]
77 | COc1cccc([C@@H]2Oc3ccc(OC)cc3/C(=N/O[C@@H](C)c3cn([C@H]4COC[C@H]4O)nn3)[C@@H]2O)c1 | – | -15.5% [at 11.4 µM]
78 | COc1ccccc1CNc1cc(-c2ccccc2C)ncn1 | – | -15.1% [at 2.29 µM]
79 | COC(=O)C/C=C\[C@@H](C)[C@@H](/C=N\O[C@@H](C)c1cc(-c2c(C)cc(C)cc2C)no1)NS(=O)(=O)c1ccc(C)cc1 | 2.51 µM (active) | –
80 | Cc1oc(-c2ccccc2F)nc1CSCC(=O)NCc1ccc2c(c1)OCO2 | 4.47 µM (active) | –
81 | C=CCn1c(C)c(C(C)=O)c(N2CCN(c3ccccc3)CC2)nc1=S | 12.6 µM (active) | –
82 | C=CCCC(=O)Nc1nc(C)c(-c2csc(Nc3ccc(Cl)cc3)n2)s1 | 10 µM (active) | –
83 | COc1ccc(C(=O)N2CCC3(CCCN(C)C3)CC2)cc1 | – | -17.7%
84 | O=c1cnc2cnc(Oc3ccccc3)nc2n1CCc1ccccc1 | 3.16 µM (active) | –
85 | COc1cc(C(=O)Nc2nc3ccc4nc(C)sc4c3s2)cc(OC)c1OC | – | -37.3%
86 | Cn1c([N+](=O)[O-])cnc1COC(N)=O | – | 29.3% [at 25.6 µM]
87 | C=CCCCCCCCCC(=O)Nc1c[nH]c(=O)[nH]c1=O | – | -17.1%
88 | Cc1ccc(NC(=O)/C(=C\c2ccc3c(c2)OCO3)NC(=O)c2ccco2)cc1 | 3.55 µM (active) | –
89 | NC(N)=N/N=C\c1ccc(C2CCNCC2)cc1 | – | 2.7% [at 11.4 µM]
90 | CC(=O)N1CCN(C(=O)CC2OC(=O)c3ccccc32)CC1 (centres undefined) | 15.8 µM (active) | –
91 | Fc1ccc(-c2[nH]ncc2-c2nnnn2-c2ccccc2)c(F)c1 | 7.94 µM (active) | –
92 | CC1(C)CC(=O)C(C(c2cccc(O)c2O)C2C(=O)CC(C)(C)CC2=O)C(=O)C1 | – | 3.72% [at 11.4 µM]
93 | CCN1CCN(c2nc(-c3ccccn3)nc3ccccc23)CC1 | – | -23.3%
94 | [O-][N+]1(CC[N+]2([O-])CCCCC2)CCCCC1 | – | -6.33% [at 11.4 µM]
